Here are results for 1 sequence from article PMC7862700, “An all-to-all approach to the identification of sequence-specific readers for epigenetic DNA modifications on cytosine”.

Experiment in all cases: DAPPL (digital affinity profiling via proximity ligation, sequencing); 10 mM Tris-HCl pH 7.5, 50 mM NaCl, 1 mM DTT, 4% glycerol, room temperature, 30 min; GST-TFs on glutathione beads, 16-mer random dsDNA library, 0.1% formaldehyde crosslink after washing; high values mean tight binding
Holding throughout (settings): protein: recombinant; tags: N-terminal GST; dsDNA, one strand shown

Assay [1] deals with T1, FLI1 (Homo sapiens, UniProt Q01543 1-452).
T1 sequence: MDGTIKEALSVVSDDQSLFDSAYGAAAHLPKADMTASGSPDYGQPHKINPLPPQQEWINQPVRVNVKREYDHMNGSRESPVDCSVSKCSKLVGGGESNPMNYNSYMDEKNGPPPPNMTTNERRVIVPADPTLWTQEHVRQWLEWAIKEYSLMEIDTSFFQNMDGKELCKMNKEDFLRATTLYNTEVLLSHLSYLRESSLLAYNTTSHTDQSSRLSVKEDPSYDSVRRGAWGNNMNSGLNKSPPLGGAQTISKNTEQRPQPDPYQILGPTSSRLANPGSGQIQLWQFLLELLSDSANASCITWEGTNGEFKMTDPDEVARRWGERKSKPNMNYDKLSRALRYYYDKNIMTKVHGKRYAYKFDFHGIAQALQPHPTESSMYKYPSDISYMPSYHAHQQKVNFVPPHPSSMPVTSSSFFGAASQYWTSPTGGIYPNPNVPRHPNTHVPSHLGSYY
The procedure, abridged: (§1)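 After expression in yeast as GST fusions, human transcription factors were bound to glutathione beads, DNA-barcoded and mixed with a tag-only sample. The pools were incubated with 200 nmole of a 16-mer random double-stranded DNA library in Tris/NaCl/DTT/glycerol buffer (30 min, room temperature), washed and crosslinked with 0.1% formaldehyde. Proximity ligation with BsaI/T4 ligase ran for 1 h at 37 °C, before PCR amplification and sequencing on an Illumina NextSeq500. Binding signal is a hexamer's read frequency for a factor divided by its frequency for the tag-only sample.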

The target of assay [2] is T2, ELK1 (Homo sapiens, UniProt P19419 1-428).
T2 sequence: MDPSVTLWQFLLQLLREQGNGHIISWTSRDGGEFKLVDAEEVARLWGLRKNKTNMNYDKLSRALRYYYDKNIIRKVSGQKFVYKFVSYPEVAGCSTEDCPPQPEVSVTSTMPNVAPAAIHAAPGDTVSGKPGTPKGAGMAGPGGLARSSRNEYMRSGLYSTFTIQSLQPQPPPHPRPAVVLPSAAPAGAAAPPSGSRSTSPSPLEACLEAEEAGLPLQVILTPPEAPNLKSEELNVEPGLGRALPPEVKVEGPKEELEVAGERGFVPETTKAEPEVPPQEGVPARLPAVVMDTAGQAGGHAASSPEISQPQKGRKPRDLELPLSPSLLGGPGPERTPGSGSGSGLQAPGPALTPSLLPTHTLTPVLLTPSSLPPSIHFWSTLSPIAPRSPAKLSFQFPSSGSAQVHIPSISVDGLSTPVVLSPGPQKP
The procedure, abridged:
as §1

Assay [3] addresses T3, GABPA (Homo sapiens, UniProt Q06546 1-454).
T3 sequence: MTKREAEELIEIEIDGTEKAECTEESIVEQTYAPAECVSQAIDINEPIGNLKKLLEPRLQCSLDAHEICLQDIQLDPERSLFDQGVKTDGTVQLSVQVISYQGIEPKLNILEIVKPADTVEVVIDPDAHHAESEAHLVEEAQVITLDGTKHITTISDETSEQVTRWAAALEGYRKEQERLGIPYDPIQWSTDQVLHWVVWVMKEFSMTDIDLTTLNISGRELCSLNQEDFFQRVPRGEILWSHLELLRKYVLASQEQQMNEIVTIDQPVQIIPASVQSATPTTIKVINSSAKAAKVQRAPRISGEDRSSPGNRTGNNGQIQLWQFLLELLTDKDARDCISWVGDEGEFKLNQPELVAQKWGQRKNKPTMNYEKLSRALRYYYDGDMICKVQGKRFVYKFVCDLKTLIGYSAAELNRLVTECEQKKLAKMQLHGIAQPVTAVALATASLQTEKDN
The procedure, abridged: as §1

Assay [4] has as its target T4, ERG (Homo sapiens, UniProt P11308 1-479).
T4 sequence: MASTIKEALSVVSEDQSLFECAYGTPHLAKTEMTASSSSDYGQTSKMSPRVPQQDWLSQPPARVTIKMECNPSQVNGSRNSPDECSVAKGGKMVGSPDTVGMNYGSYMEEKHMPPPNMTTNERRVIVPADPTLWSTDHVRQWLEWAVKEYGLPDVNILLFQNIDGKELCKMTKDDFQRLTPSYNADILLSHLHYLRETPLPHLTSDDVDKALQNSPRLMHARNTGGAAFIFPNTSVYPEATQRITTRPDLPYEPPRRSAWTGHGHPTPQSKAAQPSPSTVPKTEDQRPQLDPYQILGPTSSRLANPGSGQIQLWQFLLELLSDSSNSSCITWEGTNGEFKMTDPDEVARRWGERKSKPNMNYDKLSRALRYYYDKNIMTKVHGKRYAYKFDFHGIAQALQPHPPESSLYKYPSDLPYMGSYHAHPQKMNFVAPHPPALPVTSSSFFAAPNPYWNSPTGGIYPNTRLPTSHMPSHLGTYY
The essentials: as §1

For assay [5], the target named is ELF1 (Homo sapiens, UniProt P32519 1-619). The procedure, abridged: as §1
Assay [6] addresses T5, EHF (Homo sapiens, UniProt Q9NZC4 1-300).
T5 sequence: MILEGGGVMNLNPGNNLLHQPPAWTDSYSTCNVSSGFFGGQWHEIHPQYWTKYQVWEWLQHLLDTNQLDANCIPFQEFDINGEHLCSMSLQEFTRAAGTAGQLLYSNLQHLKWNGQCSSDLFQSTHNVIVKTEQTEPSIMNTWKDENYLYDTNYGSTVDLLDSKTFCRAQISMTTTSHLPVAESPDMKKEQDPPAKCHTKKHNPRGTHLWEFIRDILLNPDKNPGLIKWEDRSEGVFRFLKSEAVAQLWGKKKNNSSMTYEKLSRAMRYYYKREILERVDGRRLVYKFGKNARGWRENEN
The essentials:
as §1

Assay [7] deals with SPI1 (Homo sapiens, UniProt P17947 1-270). The procedure, abridged:
as §1

The target in assay [8] is SPIB (Homo sapiens, UniProt Q01892 1-262). The procedure, abridged: as §1
The target of assay [9] is T6, ELK3 (Homo sapiens, UniProt P41970 1-407).
T6 sequence: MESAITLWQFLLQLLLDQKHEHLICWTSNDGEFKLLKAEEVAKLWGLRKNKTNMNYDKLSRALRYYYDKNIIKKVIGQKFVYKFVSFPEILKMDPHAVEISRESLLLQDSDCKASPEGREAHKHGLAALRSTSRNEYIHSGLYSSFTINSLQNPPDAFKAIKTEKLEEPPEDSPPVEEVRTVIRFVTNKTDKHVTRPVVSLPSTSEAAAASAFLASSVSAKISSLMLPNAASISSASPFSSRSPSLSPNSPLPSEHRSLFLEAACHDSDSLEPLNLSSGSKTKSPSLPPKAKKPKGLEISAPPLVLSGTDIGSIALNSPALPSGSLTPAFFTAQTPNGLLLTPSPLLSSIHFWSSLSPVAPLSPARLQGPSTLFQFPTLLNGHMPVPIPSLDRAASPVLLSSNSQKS
The essentials:
as §1

The target of assay [10] is T7, FEV (Homo sapiens, UniProt Q99581 1-238).
T7 sequence: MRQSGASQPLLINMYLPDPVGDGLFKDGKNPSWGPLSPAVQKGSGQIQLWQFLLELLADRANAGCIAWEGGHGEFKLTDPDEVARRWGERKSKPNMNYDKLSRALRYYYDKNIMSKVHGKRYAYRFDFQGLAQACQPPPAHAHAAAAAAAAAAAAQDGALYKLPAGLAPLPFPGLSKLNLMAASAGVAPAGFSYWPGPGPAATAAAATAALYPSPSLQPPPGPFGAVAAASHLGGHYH
The essentials: as §1

For assay [11], the target named is ETV5 (Homo sapiens, UniProt P41161 1-510). The essentials:
as §1

Assay [12] has as its target T8, SPIC (Homo sapiens, UniProt Q8N5J4 1-248).
T8 sequence: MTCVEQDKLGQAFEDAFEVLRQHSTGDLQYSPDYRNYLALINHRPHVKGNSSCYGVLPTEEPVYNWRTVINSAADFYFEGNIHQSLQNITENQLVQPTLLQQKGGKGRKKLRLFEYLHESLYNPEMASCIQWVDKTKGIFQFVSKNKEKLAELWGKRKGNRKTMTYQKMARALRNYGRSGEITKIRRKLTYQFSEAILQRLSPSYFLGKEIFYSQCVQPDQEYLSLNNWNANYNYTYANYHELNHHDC
The essentials: as §1

The target in assay [13] is ELF4 (Homo sapiens, UniProt Q99607 1-663). The essentials: as §1
In assay [14] the target is ETV1 (Homo sapiens, UniProt P50549 1-477). The essentials:
as §1

In assay [15] the target is T9, ETV3L (Homo sapiens, UniProt Q6ZN32 1-361).
T9 sequence: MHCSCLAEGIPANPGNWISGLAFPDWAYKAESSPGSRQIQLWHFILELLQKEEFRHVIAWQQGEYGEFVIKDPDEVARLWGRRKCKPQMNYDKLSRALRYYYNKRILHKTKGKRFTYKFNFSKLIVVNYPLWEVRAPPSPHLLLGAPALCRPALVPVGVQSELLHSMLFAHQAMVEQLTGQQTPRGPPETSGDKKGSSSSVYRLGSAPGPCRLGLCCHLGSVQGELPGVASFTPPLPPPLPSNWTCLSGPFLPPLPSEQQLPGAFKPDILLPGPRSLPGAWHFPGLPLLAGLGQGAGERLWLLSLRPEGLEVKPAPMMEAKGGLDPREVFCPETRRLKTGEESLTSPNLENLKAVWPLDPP
The essentials:
as §1

In assay [16] the target is T10, ETS2 (Homo sapiens, UniProt P15036 1-469).
T10 sequence: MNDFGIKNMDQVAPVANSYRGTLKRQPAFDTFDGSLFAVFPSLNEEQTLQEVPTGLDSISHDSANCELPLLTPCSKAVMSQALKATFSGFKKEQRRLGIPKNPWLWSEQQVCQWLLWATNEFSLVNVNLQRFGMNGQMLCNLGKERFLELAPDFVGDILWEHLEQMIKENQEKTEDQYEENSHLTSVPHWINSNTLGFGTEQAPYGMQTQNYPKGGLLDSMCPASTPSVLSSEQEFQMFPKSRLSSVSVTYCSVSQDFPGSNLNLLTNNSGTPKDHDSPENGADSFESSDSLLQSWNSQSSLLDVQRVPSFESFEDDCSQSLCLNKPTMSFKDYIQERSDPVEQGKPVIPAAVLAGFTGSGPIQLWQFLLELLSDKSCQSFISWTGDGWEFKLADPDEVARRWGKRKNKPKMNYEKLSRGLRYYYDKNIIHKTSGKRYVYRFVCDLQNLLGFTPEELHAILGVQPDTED
The essentials: as §1

Assay [17] concerns the target T11, ELF5 (Homo sapiens, UniProt Q9UKW6-2 1-255).
T11 sequence: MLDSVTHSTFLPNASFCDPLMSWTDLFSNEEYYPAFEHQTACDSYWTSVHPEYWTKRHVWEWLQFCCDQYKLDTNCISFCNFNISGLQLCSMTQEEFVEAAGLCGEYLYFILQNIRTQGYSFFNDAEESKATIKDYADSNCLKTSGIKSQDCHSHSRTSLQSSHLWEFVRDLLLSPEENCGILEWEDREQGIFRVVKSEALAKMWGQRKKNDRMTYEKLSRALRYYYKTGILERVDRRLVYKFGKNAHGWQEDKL
The essentials:
as §1

Assay [18] addresses T12, ETV3 (Homo sapiens, UniProt P41162-2 1-143).
T12 sequence: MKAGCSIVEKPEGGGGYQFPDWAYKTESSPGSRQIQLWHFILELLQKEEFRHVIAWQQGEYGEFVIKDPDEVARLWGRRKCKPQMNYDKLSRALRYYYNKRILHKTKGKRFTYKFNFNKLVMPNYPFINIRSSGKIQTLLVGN
The essentials: as §1

For assay [19], the target named is ETV6 (Homo sapiens, UniProt P41212 1-452). The procedure, abridged:
as §1

Sequence of ELF1 (P32519 whole entry): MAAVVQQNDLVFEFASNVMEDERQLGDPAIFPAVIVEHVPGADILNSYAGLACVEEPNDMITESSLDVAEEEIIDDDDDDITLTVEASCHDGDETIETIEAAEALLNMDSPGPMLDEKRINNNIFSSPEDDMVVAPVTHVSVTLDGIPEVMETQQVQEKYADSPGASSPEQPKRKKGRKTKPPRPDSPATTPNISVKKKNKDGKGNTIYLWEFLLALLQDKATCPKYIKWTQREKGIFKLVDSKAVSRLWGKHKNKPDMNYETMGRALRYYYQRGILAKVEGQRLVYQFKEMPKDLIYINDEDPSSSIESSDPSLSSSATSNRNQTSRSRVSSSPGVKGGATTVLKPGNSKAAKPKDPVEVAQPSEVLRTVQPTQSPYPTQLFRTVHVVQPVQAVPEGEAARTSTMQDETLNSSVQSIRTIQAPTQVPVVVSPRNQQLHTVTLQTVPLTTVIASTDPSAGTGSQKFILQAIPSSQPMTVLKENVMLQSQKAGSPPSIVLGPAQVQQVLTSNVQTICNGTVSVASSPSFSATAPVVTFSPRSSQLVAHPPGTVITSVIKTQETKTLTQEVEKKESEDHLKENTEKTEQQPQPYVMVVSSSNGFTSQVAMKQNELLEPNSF
Sequence of ELF4 (Q99607 whole entry): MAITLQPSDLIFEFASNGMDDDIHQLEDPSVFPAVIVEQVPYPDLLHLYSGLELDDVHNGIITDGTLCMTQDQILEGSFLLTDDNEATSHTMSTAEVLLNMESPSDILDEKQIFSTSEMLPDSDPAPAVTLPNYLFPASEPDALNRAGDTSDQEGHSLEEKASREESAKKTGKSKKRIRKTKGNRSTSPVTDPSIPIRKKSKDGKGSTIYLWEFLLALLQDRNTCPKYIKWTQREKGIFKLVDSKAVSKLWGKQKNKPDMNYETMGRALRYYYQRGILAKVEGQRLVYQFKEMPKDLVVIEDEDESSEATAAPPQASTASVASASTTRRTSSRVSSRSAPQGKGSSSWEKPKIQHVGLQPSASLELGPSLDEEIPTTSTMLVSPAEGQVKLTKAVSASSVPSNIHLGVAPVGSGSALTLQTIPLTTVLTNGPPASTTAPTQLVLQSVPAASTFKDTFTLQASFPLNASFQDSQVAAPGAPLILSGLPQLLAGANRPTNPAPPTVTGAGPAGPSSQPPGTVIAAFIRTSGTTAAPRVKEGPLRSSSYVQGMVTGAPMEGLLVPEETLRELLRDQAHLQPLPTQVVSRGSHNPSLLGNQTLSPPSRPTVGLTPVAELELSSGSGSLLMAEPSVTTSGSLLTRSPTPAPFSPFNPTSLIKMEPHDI
Sequence of SPIB (Q01892 whole entry): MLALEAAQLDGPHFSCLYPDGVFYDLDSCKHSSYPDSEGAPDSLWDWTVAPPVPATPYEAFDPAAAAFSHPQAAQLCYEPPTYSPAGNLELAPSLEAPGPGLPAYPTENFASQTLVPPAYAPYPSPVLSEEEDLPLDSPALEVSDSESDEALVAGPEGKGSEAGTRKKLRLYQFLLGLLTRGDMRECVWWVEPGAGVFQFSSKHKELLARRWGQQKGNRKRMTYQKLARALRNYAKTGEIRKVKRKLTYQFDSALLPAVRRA
Sequence of ETV5 (P41161 whole entry): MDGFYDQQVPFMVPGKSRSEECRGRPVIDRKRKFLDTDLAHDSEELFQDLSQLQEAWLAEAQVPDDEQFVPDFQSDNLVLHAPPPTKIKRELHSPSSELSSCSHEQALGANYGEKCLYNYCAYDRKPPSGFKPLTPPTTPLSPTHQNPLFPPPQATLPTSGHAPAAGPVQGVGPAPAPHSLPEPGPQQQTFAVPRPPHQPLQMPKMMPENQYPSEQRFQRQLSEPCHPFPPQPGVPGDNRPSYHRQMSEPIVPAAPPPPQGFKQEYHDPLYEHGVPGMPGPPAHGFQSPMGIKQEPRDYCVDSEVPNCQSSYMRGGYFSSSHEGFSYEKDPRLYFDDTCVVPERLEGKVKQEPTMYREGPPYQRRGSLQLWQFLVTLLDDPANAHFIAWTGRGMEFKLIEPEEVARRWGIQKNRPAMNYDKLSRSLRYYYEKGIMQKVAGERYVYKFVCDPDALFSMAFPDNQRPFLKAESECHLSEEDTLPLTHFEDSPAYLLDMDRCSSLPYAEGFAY
Sequence of ETV1 (P50549 whole entry): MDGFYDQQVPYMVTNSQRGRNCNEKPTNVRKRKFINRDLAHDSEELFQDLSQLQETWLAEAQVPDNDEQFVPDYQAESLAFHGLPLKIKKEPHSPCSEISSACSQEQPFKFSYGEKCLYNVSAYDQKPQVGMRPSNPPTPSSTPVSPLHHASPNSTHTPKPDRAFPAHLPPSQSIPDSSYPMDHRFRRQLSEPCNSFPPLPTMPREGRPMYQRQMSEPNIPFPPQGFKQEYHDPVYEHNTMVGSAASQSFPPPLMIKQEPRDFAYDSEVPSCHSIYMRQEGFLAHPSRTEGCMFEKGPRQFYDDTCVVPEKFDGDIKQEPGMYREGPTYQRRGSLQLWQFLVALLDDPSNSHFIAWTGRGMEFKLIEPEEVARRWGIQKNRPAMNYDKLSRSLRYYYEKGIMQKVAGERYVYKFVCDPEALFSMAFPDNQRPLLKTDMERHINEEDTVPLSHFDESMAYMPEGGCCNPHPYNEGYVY
Sequence of ETV6 (P41212 whole entry): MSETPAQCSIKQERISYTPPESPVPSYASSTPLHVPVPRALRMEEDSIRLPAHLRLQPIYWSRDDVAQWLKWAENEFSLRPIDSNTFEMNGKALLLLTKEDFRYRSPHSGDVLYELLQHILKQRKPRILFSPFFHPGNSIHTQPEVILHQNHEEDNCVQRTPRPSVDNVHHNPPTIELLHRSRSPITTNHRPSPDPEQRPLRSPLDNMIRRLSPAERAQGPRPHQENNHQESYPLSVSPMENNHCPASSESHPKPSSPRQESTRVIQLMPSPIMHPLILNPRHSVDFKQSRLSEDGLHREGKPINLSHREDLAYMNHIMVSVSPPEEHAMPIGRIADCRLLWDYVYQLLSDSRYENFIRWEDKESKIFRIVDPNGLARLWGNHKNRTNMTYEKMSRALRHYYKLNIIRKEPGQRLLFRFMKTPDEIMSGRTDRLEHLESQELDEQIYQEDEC

With TTGCCG, the binding signal in assay [1] is 1.2 fold enrichment (6-mer frequency, TF over GST control); in assay [2] it was 1.14 fold enrichment (6-mer frequency, TF over GST control); in assay [3] it was 1.16 fold enrichment (6-mer frequency, TF over GST control); in [4] it was 1.04 fold enrichment (6-mer frequency, TF over GST control); in assay [5], 1.03 fold enrichment (6-mer frequency, TF over GST control); in assay [6] it was 1.19 fold enrichment (6-mer frequency, TF over GST control). The binding signal in assay [7] is 1.12 fold enrichment (6-mer frequency, TF over GST control); in [8], 1.12 fold enrichment (6-mer frequency, TF over GST control); in assay [9], 1.07 fold enrichment (6-mer frequency, TF over GST control); in assay [10] it was 1.12 fold enrichment (6-mer frequency, TF over GST control); in assay [11] it was 1.12 fold enrichment (6-mer frequency, TF over GST control); in [12], 1.08 fold enrichment (6-mer frequency, TF over GST control). The binding signal in assay [13] was 1.12 fold enrichment (6-mer frequency, TF over GST control); in [14], 1.09 fold enrichment (6-mer frequency, TF over GST control); in [15], 1.11 fold enrichment (6-mer frequency, TF over GST control); in assay [16], 1.12 fold enrichment (6-mer frequency, TF over GST control); in [17], 1.07 fold enrichment (6-mer frequency, TF over GST control); in [18], 1.1 fold enrichment (6-mer frequency, TF over GST control). In addition, the binding signal in assay [19] is 1.08 fold enrichment (6-mer frequency, TF over GST control).
